Rab9 prom act: Rab9 promoter activation; Huh7 Rab9 promoter-luciferase reporter, luminescence, 24 h; Potency, µM (titrated, usually from 9.22 µM), most hits filed as activators; 320,000 tested, 2.8% active; AID 485297; further: nearly all actives have a fitted effect of over 60% in size
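Rab9 promoter-driven luciferase in stably transfected Huh7 cells; 1500 cells/well rested 2 h, exposed to compound in DMSO for 24 h at 37 °C, 5% CO2. Luminescence read 10 min after adding luciferase reagent at ambient temperature.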
SMN2 splice up: enhancers of SMN2 splice variant expression. HEK293 SMN2-luciferase splicing reporter, luminescence, 30-36 h. Potency, µM (series often up to 46.1 µM), most hits filed as activators. 210,000 tested, 2.8% active. AID 1458; further: nearly all actives have a fitted effect of over 55% in size
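HEK293 cells carry an SMN2 minigene-luciferase reporter in which exon 7 inclusion puts luciferase in frame. Cells were seeded at 2000 cells/well, attached for 10-12 hours, then exposed to compounds for 30-36 hours at 37C before ONE-Glo luminescence.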
FLuc counter: firefly luciferase modulation, counter-screen for miR-21 project; P08659; Potency, µM (doses to about 57.5 µM), hits mostly inhibitors; 360,000 tested, 6.9% active; purified FLuc, Km substrates, luminescence inhibition; further: nearly all actives have a fitted effect of over 55% in size
Target sequence (P08659 whole entry, looked up): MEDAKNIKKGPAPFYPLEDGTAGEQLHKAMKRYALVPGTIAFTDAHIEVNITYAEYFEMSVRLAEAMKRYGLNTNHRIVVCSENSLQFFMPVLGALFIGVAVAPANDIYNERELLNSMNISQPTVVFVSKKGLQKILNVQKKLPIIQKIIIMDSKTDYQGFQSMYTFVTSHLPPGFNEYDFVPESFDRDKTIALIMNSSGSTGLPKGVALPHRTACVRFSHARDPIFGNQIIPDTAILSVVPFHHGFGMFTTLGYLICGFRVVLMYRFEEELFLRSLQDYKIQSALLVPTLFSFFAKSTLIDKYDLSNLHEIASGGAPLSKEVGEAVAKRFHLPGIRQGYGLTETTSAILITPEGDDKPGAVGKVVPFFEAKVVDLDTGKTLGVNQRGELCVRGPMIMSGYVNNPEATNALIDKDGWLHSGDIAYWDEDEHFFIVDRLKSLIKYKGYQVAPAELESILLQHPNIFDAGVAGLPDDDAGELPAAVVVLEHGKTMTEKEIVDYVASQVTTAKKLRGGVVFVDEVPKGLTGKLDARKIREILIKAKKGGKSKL
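Biochemical qHTS of compounds, final roughly 60 µM downward over six points, against 10 nM purified firefly luciferase using Km concentrations of substrates (10 uM D-luciferin, 10 uM ATP) in Tris acetate pH 7.5 buffer; luminescence output.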
NPC1 prom act: activators of NPC1 promoter; Huh7 NPC1 promoter luciferase reporter, 24 h; Potency, µM (series often up to 9.22 µM), usual class: activators; 320,000 tested, 2.4% active; AID 485313; further: nearly all actives have a fitted effect of over 60% in size
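Huh7 cells stably carrying NPC1 promoter–luciferase, plated in Opti-MEM with 10% FBS for 2 h, were exposed to compound in DMSO for 24 h at 37 °C; luciferase reagent was added for 10 min and luminescence read.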
ELG1 genotox: induces genotoxicity in HEK293T cells with luciferase-tagged ELG1; Potency, µM (titrated, usually from 46 µM), usual class: activators; 330,000 tested, 1.3% active; HEK293T ELG1-luciferase reporter, luminescence, 16 h; further: nearly all actives have a fitted effect of over 60% in size
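Reporter readout depends on ELG1 protein level, which increases with genetic stress. After 16 hr compound exposure at 37 °C, luciferase activity was quantified using ONE-Glo.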
Each line names hits and unclear results; the compound was inactive in the other large screens. A selection: hits, their analogues and other compounds. The true share with any hit is near 7.5%. The call rests on the fitted dose curve; in most records, active means well fitted curve in the direction sought with a large enough effect; inconclusive means small, poorly fitted or top-dose-only effect, or another doubt; inactive means no such curve, though single readings can be large; an effect the other way counts as inactive or inconclusive.

Cc1nn(C)c(C)c1CNC(=O)Nc1cccc(Cl)c1	Rab9 prom act inconclusive, FLuc counter inconclusive (no result: SMN2 splice up)
COc1ccc(NC(=O)CN(C)C(=O)C(CCSC)NC(=O)c2ccccc2)cc1 (centres undefined)	none (no result: SMN2 splice up)
O=C(N/N=C/C(Cl)=C\c1ccccc1)c1ccco1	Rab9 prom act 2.51µM, FLuc counter 4.78µM, NPC1 prom act 2.51µM, ELG1 genotox inconclusive (no result: SMN2 splice up)
CCOc1ccc2nc(N3CCCC(C(=O)NCCCN4CCCCC4)C3)sc2c1 (centres undefined)	Rab9 prom act inconclusive, FLuc counter inconclusive, ELG1 genotox inconclusive (no result: SMN2 splice up)
COc1ccc(CNC(=O)Cc2ccc(OC)c(S(=O)(=O)N3CCOCC3)c2)cc1	none
Cn1c(CNc2ccc(O)cc2)nc2ccccc21	Rab9 prom act inconclusive, FLuc counter 13µM, NPC1 prom act inconclusive, ELG1 genotox inconclusive (no result: SMN2 splice up)
COc1ccc(CNc2ccc3c(c2)nc(C)n3C)cc1	Rab9 prom act 1.4µM, SMN2 splice up 11µM, FLuc counter 9.5µM, NPC1 prom act 2.5µM, ELG1 genotox inconclusive
COc1ccc(OCc2cc(C(=O)N(C)Cc3nnc(C)o3)no2)c(Cl)c1	Rab9 prom act 3.5µM, FLuc counter 8.5µM, NPC1 prom act 3.2µM, ELG1 genotox inconclusive (no result: SMN2 splice up)
CCCCNc1nc(N)nc(-c2cc(Cl)ccc2O)n1	Rab9 prom act 2.8µM, SMN2 splice up 6.3µM, FLuc counter 9.5µM, NPC1 prom act 3.5µM, ELG1 genotox inconclusive
CCN1C(=O)S/C(=C/c2ccsc2)C1=O	FLuc counter inconclusive, ELG1 genotox inconclusive
Cc1ccc(-c2cnc(-c3ccccc3C(=O)O)o2)cc1	Rab9 prom act inconclusive, FLuc counter 13µM, NPC1 prom act inconclusive, ELG1 genotox inconclusive (no result: SMN2 splice up)
c1ccc(Cn2ccnc2-c2ccco2)cc1	FLuc counter 21µM, ELG1 genotox inconclusive
CC(=O)Nc1cccc(-c2nc3ccc(NC(C)=O)cc3s2)c1	Rab9 prom act 0.89µM, SMN2 splice up 13µM, FLuc counter 3µM, NPC1 prom act 3.2µM, ELG1 genotox inconclusive
Cc1cc(C)c(-c2csc(NC(=O)C3=COCCO3)n2)cc1C	FLuc counter 19µM (no result: SMN2 splice up)
CCc1c(C)nc(SCC(=O)Nc2ccc3c(c2)OCCO3)[nH]c1=O	FLuc counter inconclusive (no result: SMN2 splice up)
CSc1sc(C(=O)N(C)C)c2c1S(=O)(=O)N(C)c1ccccc1-2	none (no result: SMN2 splice up)
CC(C)(C)NS(=O)(=O)c1ccc(NS(C)(=O)=O)cc1	none
COc1ccc(CN2CCN(S(=O)(=O)c3ccccc3)CC2)cc1Br	none
CC(C)CC[n+]1ccccc1/C=C/c1ccc(N(C)C)cc1	none (no result: SMN2 splice up)
CCOC(=O)c1ccc(NC(=O)CN2C(=O)CSC(C)C2=O)cc1 (centres undefined)	FLuc counter 16.9µM
COCCCn1c(SCC(=O)OC2CCCCC2)nnc1-c1cccs1	FLuc counter 19µM
COc1ccccc1/C=C/C(=O)Nc1ccc(S(=O)(=O)Nc2cc(C)on2)cc1	FLuc counter 23.9µM (no result: SMN2 splice up)
COCCn1c(C)cc(C(=O)COC(=O)CNC(=O)c2ccccc2)c1C	FLuc counter inconclusive
COc1ccc(-n2nnnc2SCC(=O)NC(=O)Nc2ccc3c(c2)OCCO3)cc1	FLuc counter 19µM, ELG1 genotox inconclusive
Cc1cnc(C(=O)Nc2ccc(F)c(F)c2)cn1	Rab9 prom act 2.5µM, SMN2 splice up 13µM, FLuc counter inconclusive, NPC1 prom act inconclusive, ELG1 genotox 16µM
COc1cc(NC(=O)Cn2c(=O)ccc3cc(S(=O)(=O)N4CCCC4)ccc32)cc(OC)c1	none (no result: Rab9 prom act, SMN2 splice up, NPC1 prom act, ELG1 genotox)
CC1CCc2c(C(=O)NCc3ccccn3)csc2C1 (centres undefined)	SMN2 splice up inconclusive, FLuc counter 21µM, NPC1 prom act inconclusive, ELG1 genotox inconclusive
CN(C)/C=C/C(=O)c1cnc(-c2ccccc2)s1	Rab9 prom act 1.41µM, SMN2 splice up 11.2µM, FLuc counter 10.7µM, NPC1 prom act 2µM, ELG1 genotox inconclusive
COc1ccc(CN2C(=O)CS/C2=N/N=C/c2cccs2)cc1	FLuc counter 17µM (no result: SMN2 splice up)
OCCNc1nc(N2CCN(c3ccccc3)CC2)nc2ccccc12	none (no result: SMN2 splice up)
CCCNC(=O)c1cc2cc([N+](=O)[O-])ccc2s1	none
COc1ccc(-[n+]2c(C)cc(/C=C3\Sc4ccccc4N3C)cc2C)cc1	FLuc counter 19µM
COc1ccccc1-c1coc2cc(O)cc(O)c2c1=O	Rab9 prom act inconclusive, FLuc counter 21µM, ELG1 genotox 16µM
CCCCCCSc1ccc(-c2nc3ccc(C)cn3c2NCc2ccccc2)cc1	none (no result: SMN2 splice up)
Oc1c(Cl)cc(Cl)cc1/C=C/c1ccc2cccc(O)c2n1	FLuc counter inconclusive
O=C(C[n+]1ccc(C(=O)c2ccccc2)cc1)Nc1ccccc1OC(F)F	none (no result: Rab9 prom act, SMN2 splice up, FLuc counter, NPC1 prom act)
CC1=NOC(=O)/C1=C\c1ccc(-c2cccc(Cl)c2)o1	FLuc counter 10.7µM
CCc1ccc(NC(=O)c2cc(C)on2)cc1	Rab9 prom act 0.89µM, SMN2 splice up 6.3µM, FLuc counter 3µM, NPC1 prom act 0.5µM, ELG1 genotox inconclusive
COC(=O)Nc1ccc(NC(C)=O)cc1	SMN2 splice up inconclusive
Cn1nc(C(=O)NCc2ccccc2)c2ccccc2c1=O	ELG1 genotox inconclusive
O=Cc1cn(-c2ccccc2)nc1-c1ccccc1	FLuc counter 12µM (no result: SMN2 splice up)
N/C(=N\OC(=O)c1cccc([N+](=O)[O-])c1)c1cccnc1	FLuc counter inconclusive
Cc1ccc(NC(=O)CSc2nc(N)c(-c3ccccc3)c(=O)[nH]2)cc1Cl	none (no result: SMN2 splice up)
CC(=O)Nc1ccc(O)c(-c2nc3ccccc3s2)c1	Rab9 prom act inconclusive, FLuc counter inconclusive, ELG1 genotox inconclusive
CCCCN1CC(O)=C(c2nc(-c3ccc(Br)cc3)cs2)C1=N	ELG1 genotox inconclusive (no result: SMN2 splice up)
N/C(=N\N=C\c1cccc(O)c1)c1nonc1N	Rab9 prom act inconclusive, FLuc counter 1.9µM, NPC1 prom act inconclusive, ELG1 genotox inconclusive
CCCCOc1ccc(C(=O)NN2C(=O)NC3(CCCCC3)C2=O)cc1OC	none (no result: SMN2 splice up)
CCn1cc(CNCc2cn(C)nc2-c2ccc(C3CCCCC3)cc2)cn1	FLuc counter 15.1µM (no result: SMN2 splice up)
CCOC(=O)c1sc(NC(=O)c2ccc(S(=O)(=O)N(C)C)cc2)nc1C	SMN2 splice up inconclusive
Cc1cc(NC(=O)Cn2ccsc2=N)c([N+](=O)[O-])cc1C	none
CC(C)OC(=O)c1ccc2nc3ccccc3nc2c1	Rab9 prom act 0.71µM, FLuc counter 1.7µM, NPC1 prom act 2.8µM, ELG1 genotox inconclusive (no result: SMN2 splice up)
COc1ccc(OCc2cc(C(=O)N3CCCN(C(C)=O)CC3)no2)c(Cl)c1	FLuc counter 27µM, NPC1 prom act inconclusive, ELG1 genotox inconclusive (no result: SMN2 splice up)
COc1ccc(C(=O)N2CCN(C(=O)COc3ccc(C)cc3)CC2)cc1OC	FLuc counter 15.1µM (no result: Rab9 prom act, NPC1 prom act, ELG1 genotox)
COc1ccccc1CNC(=O)CSc1ccccc1	Rab9 prom act 3.2µM, SMN2 splice up inconclusive, FLuc counter inconclusive, NPC1 prom act inconclusive, ELG1 genotox inconclusive
CC1CCC(=C(C#N)C(=O)Nc2cccc(Cl)c2)CC1 (centres undefined)	FLuc counter 23.9µM
